Screening data from PubChem.
Only some compounds are listed: those with a hit (about 3.9% of all), similar ones and a draw of the others.
PHOSPHO1 inh: PHOSPHO1 (human) inhibition; Q8TCT1; recombinant PHOSPHO1, absorbance phosphatase assay; inhibition, % at 13.3 µM; 290,000 compounds, 1.1% hits; in the data active means inhibition above about 60%
Target sequence (Q8TCT1 whole entry, looked up): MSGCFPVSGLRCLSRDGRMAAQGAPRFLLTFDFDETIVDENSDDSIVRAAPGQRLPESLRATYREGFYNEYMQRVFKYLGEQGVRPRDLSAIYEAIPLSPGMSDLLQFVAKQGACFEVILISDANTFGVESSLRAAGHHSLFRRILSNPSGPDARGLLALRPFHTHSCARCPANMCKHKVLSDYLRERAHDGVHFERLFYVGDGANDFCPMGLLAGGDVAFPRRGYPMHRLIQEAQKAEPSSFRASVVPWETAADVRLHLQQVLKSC
Platelet DG rel: modulates dense granule release in human platelets | human platelet-rich plasma, SFLLRN dense granule ATP release, luminescence | inhibition, %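 (compounds screened at 7.5 µM in platelet-rich plasma)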 | 300,000 compounds, 0.22% hits;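 active means mean replicate score, as percent of positive control, at or above 50; inconclusive means mean below 50 but at least one replicate at or above 50; inactive means mean and every replicate below 50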
Rtt109 Vps75: C. albicans Rtt109 histone acetyltransferase inhibition; Q5AAJ8; purified Rtt109/Vps75, ThioGlo CoA-SH fluorescence, 4 h; inhibition, % at 34.9 µM; 330,000 compounds, 0.16% hits; AID 540336;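 active means inhibition of at least 50% in every replicate; inconclusive means best replicate reaches 50% inhibition but some replicates fall short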
Target sequence (Q5AAJ8 whole entry, looked up): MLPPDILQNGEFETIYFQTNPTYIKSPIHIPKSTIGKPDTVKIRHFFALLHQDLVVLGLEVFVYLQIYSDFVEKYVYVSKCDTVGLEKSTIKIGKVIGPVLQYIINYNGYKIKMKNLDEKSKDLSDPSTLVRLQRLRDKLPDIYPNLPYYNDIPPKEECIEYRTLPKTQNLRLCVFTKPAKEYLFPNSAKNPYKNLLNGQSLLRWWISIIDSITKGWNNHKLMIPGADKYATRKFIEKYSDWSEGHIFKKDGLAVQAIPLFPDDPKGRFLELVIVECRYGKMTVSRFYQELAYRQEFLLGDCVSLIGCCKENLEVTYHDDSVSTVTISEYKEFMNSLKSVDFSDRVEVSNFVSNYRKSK
TPT1 inh: blocks Candida albicans tRNA 2'-phosphotransferase. recombinant caTPT1, FP RNA substrate dephosphorylation. inhibition, % at 5 µM. 300,000 compounds, 0.81% hits. AID 1962;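 active means inhibition above the mean of all tested compounds plus 3 SD, set per screening campaign, cut at about 24% in these data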;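 further: plate controls were DMSO alone for no effect and ferristatin control at 100 nM for full effect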
SKKanGAS inh: SKKanGAS growth inhibition; 300,000 compounds, 1.3% hits; AID 1662; inhibition, % at 7.5 µM; S. pyogenes SKKanGAS, kanamycin growth, BacTiter-Glo, 6 h;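 active means mean replicate score, as percent of positive control median, at least 50; inconclusive means mean below 50 but one replicate at or above 50; inactive means mean and every replicate below 50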;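 further: strain carries kanamycin resistance gene driven by streptokinase promoter and grows in 40 µg/ml kanamycin; loss of luminescence reflects streptokinase promoter inhibition or plain growth inhibition; 0% = median of DMSO wells and 100% = positive control at its reference dose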
WT yeast gro inh: growth inhibition of WT yeast, mitochondrial fusion screen | AID 1362 | 190,000 compounds, 2.1% hits | inhibition, % at 10 µM | mitochondrial fusion phenotypic screen, WT strain; in the data active means inhibition above about 58%; tested in S. cerevisiae
Active calls of the source: *.

For CC(C)C(NC(=O)c1ccc2c(c1)OCO2)C(=O)N/N=C/c1cccs1 (centres undefined) the results were PHOSPHO1 inh -21, Platelet DG rel 5, Rtt109 Vps75 1, TPT1 inh 3, SKKanGAS inh -3 and WT yeast gro inh -9.
COc1ccc(-c2cc(=Nc3ccc(C)cc3)c3ccccc3o2)cc1 was read as PHOSPHO1 inh 9, Platelet DG rel 4, Rtt109 Vps75 -4, TPT1 inh -3, SKKanGAS inh 17 and WT yeast gro inh 4.
COc1cc(-c2[nH]ncc2CN2CCCC2c2nonc2C)cc(OC)c1OC (centres undefined) was read as PHOSPHO1 inh 24, Platelet DG rel 0, Rtt109 Vps75 -1, TPT1 inh 2, SKKanGAS inh 0 and WT yeast gro inh 16.
Screening CC(C)NC(=O)CCn1ccc2cc(S(=O)(=O)N3CCCC3)ccc21 returned PHOSPHO1 inh 7, Platelet DG rel 1, Rtt109 Vps75 0, TPT1 inh 1 and SKKanGAS inh 7.
Cc1ccc(S(=O)(=O)NNc2nc3ccccc3nc2C(F)(F)F)cc1 was read as PHOSPHO1 inh 92*, Platelet DG rel -1, Rtt109 Vps75 7, TPT1 inh -2, SKKanGAS inh 3 and WT yeast gro inh -3.
For COc1ccc(-c2cn(-c3cccc(C)c3)c(=O)[nH]2)cc1OC the results were PHOSPHO1 inh -7, Platelet DG rel -2, Rtt109 Vps75 2, TPT1 inh -3, SKKanGAS inh -4 and WT yeast gro inh 7.
For CCOC(=O)c1ccc(S(=O)(=O)N2CC(=O)Nc3ccccc32)cc1 the results were PHOSPHO1 inh 6, Platelet DG rel 0, Rtt109 Vps75 -7, TPT1 inh 8 and SKKanGAS inh 0.
CC1CCCN(C(=O)CCNC(=O)Cn2cnc3ccccc3c2=O)C1 (centres undefined) was read as PHOSPHO1 inh 31, Platelet DG rel 4, Rtt109 Vps75 8, TPT1 inh -3 and SKKanGAS inh 16.
Screening Cc1cc(C)c2sc(N(CCCN(C)C)C(=O)c3ccc(Br)s3)nc2c1 returned PHOSPHO1 inh 23, Platelet DG rel 0, Rtt109 Vps75 6, TPT1 inh -3, SKKanGAS inh 5 and WT yeast gro inh 94*.
CC(=O)c1ccc(S(=O)(=O)Nc2ccc(C(=O)NCCCn3ccnc3)cc2)cc1 was read as Rtt109 Vps75 4.
Screening COc1ccc(C(=O)NC(=S)NNC(=O)c2ccc(C)cc2)cc1 returned Platelet DG rel 3, Rtt109 Vps75 4, TPT1 inh -3 and SKKanGAS inh 83*.
O=C(c1ccc2c3c(cccc13)CC2)C1CCCN(Cc2ccccn2)C1 (centres undefined) was read as PHOSPHO1 inh 37, Platelet DG rel 14, Rtt109 Vps75 -7, TPT1 inh 0, SKKanGAS inh 69* and WT yeast gro inh 22.
Screening O=c1c2c(nc3c(-c4cccc(Br)c4)c[nH]n13)CCCC2 returned PHOSPHO1 inh 62*, Platelet DG rel -3, Rtt109 Vps75 2, TPT1 inh 1, SKKanGAS inh 28 and WT yeast gro inh 7.
Screening O=C(COC(=O)Cc1cccc(F)c1)NC(=O)NC1CCCCC1 returned Rtt109 Vps75 -7.
`CCCc1nnc(NC(=O)c2c(O)c3cccc4c3n(c2=O)CCC4)s1` gave PHOSPHO1 inh -69, Platelet DG rel 12, TPT1 inh -1 and SKKanGAS inh 87*.
Screening CC1=NN(C(N)=S)C(=O)C1N=Nc1ccccc1C (centres undefined) returned PHOSPHO1 inh -23, Platelet DG rel 0, Rtt109 Vps75 -5, TPT1 inh 2, SKKanGAS inh 2 and WT yeast gro inh 65*.
Screening c1ccc(Nc2cccc(Nc3ccccc3)c2)cc1 returned PHOSPHO1 inh -3, Platelet DG rel 18, Rtt109 Vps75 -1, TPT1 inh -2, SKKanGAS inh 1 and WT yeast gro inh 71*.
Screening Cc1ccc(OC(C)C(=O)Nc2ccc3c(c2)n(C)c(=O)n3C)cc1C (centres undefined) returned PHOSPHO1 inh 60*, Platelet DG rel 14, Rtt109 Vps75 -9, TPT1 inh -8 and SKKanGAS inh 4.
`CC(Oc1ccc(F)cc1)C(=O)Nc1cccc(-c2nn[nH]n2)c1` (centres undefined) gave Platelet DG rel 4, Rtt109 Vps75 7, TPT1 inh -2 and SKKanGAS inh -5.
`COc1ccc(C(=O)NNC(=S)NC(=O)c2ccc(Cl)cc2)cc1` gave Platelet DG rel 3, Rtt109 Vps75 4, TPT1 inh 0 and SKKanGAS inh 79*.
COc1ccc(/C=N/Nc2nc3ccccc3[nH]2)cc1OC was read as PHOSPHO1 inh -4, Platelet DG rel -5, Rtt109 Vps75 25, TPT1 inh 2, SKKanGAS inh 3 and WT yeast gro inh 6.
Nc1ccc(C(=O)N/N=C2\CCCc3c2[nH]c2ccccc32)cc1 was read as PHOSPHO1 inh -14, Platelet DG rel 0, Rtt109 Vps75 -9, TPT1 inh -5, SKKanGAS inh 9 and WT yeast gro inh -3.
`COc1cccc(N=Nc2ccc(O)c3ncccc23)c1` gave PHOSPHO1 inh 26, Platelet DG rel 18, Rtt109 Vps75 -16, TPT1 inh -6 and SKKanGAS inh 79*.
For CC1CCCC(C)N1C(=O)/C=C/c1ccc(S(=O)(=O)N2CCOCC2)cc1 (centres undefined) the results were Rtt109 Vps75 3.
For CCOC(=O)c1c(C)oc2ccc(OC(=O)c3cccs3)cc12 the results were PHOSPHO1 inh 0, Platelet DG rel 2, Rtt109 Vps75 1, TPT1 inh -1, SKKanGAS inh -1 and WT yeast gro inh 68*.
For O=C(COc1cccnc1[N+](=O)[O-])N1CCc2ccccc2C1 the results were PHOSPHO1 inh 61*, Platelet DG rel -12, Rtt109 Vps75 -2, TPT1 inh -2, SKKanGAS inh 6 and WT yeast gro inh 0.
For Nc1nc(Cl)cc(N2CCC(c3cc(-c4ccc(Cl)cc4)n[nH]3)CC2)n1 the results were PHOSPHO1 inh 20, Platelet DG rel -7, Rtt109 Vps75 9, TPT1 inh -2, SKKanGAS inh 21 and WT yeast gro inh 12.
COc1cccc(-c2cc(C(F)(F)F)nc(N3CCC(C)CC3)n2)c1 was read as PHOSPHO1 inh 37, Platelet DG rel -3, Rtt109 Vps75 -3, TPT1 inh -1, SKKanGAS inh 68* and WT yeast gro inh -2.
CN(CCOc1ccc(Cl)cc1)C(=O)c1cc([N+](=O)[O-])ccc1N1CCOCC1 was read as Platelet DG rel 22, Rtt109 Vps75 13, TPT1 inh -4 and SKKanGAS inh -1.
CN(C)c1ccc(C(=O)c2ccc(N(C)C)c3ccccc23)cc1 was read as PHOSPHO1 inh -4, Platelet DG rel 8, Rtt109 Vps75 -1, TPT1 inh 3, SKKanGAS inh 2 and WT yeast gro inh 61*.
